Screening results from PubChem.
ATXN viability = Viability Counterscreen for Primary qHTS for Inhibitors of ATXN expression. S2 cells (HEK-293 line with an ATXN2-luciferase reporter) viability, CellTiter-Fluor protease fluorescence, 24 h. Potency, µM (highest dose often 56.7 µM), actives largely listed as cytotoxic. hit rate 0.49% among 400,000. AID 651635, 2014; also: nearly all actives have a fitted effect of over 40% in size
ATXN2 expr inh = Primary qHTS for Inhibitors of ATXN expression; HEK-293 ATXN2-luciferase reporter, luminescence, 24 h; AID 1745845, 2022; Potency, µM (doses to about 57 µM), actives largely listed as inhibitors; hit rate 0.72% among 360,000; also: nearly all actives have a fitted effect of over 55% in size
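ATXN2-luciferase reporter cells (luciferase flanked by upstream and downstream ATXN2 gene portions) were treated 24 h at 37 °C with compounds at up to 57 uM. SteadyGlo luminescence gave expression; GF-AFC fluorescence gave viability.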
TDP1 cell CPT = qHTS for Inhibitors of human tyrosyl-DNA phosphodiesterase 1 (TDP1): qHTS in cells in presence of CPT. Potency, µM (top dose mostly 46.2 µM), most hits filed as inhibitors. chicken DT40 Tdp1-/-;hTDP1 cells + 20 nM CPT, ATP luminescence, 48 h. hit rate 12% among 420,000. AID 686979, 2013; also: nearly all actives have a fitted effect of over 55% in size
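Chicken DT40 Tdp1-/- cells complemented with human TDP1, 400 cells/well, exposed to compounds plus 20 nM camptothecin for at least 48 h at 37 C; viability read as ATP content by CellTiter-Glo luminescence.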
TGFb inhibitor = qHTS for Inhibitors of TGF-b; HepG2 CAGA-GFP TGF-b/SMAD3 reporter, GFP fluorescence, 18 h; TGF-beta stimulated, 500 pg/mL final; AID 588855, 2011; Potency, µM (top dose mostly 46.1 µM), usual class: inhibitors; hit rate 1.2% among 410,000; also: nearly all actives have a fitted effect of over 65% in size
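First, reporter cells (HEPG2 CAGA-GFP) rested 2 h at 37 degrees C. Next, compounds were pinned in and TGF-beta added to 500 pg/mL final. After 18 h, GFP was imaged per cell and summed per well.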
TDP1 cell noCPT = qHTS for Inhibitors of human tyrosyl-DNA phosphodiesterase 1 (TDP1): qHTS in cells in absence of CPT; DT40 Tdp1-/- hTDP1 cells, no CPT, ATP luminescence, 48 h; Potency, µM (top dose mostly 46.2 µM), actives largely listed as inhibitors; hit rate 15% among 420,000; also: nearly all actives have a fitted effect of over 55% in size
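Growth kinetics read by CellTiter-Glo luminescence after ≥48 hr at 37 °C. Cells: DT40 Tdp1-/- stably carrying human TDP1, 400 per well, compound exposure in the absence of CPT (DMSO vehicle).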
HepG2 tox = qHTS for Inhibitors of TGF-b: Cytotox Counterscreen; HepG2 CAGA-GFP viability, ATP luminescence, 18 h; Potency, µM (doses to about 46.1 µM), most hits filed as cytotoxic; hit rate 0.76% among 410,000; AID 588856, 2011
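CellTiter-Glo luminescence gave cytotoxicity after 18 hours at 37 degrees C. The cells were HepG2 CAGA-GFP in 1% FBS DMEM, stimulated with 500 pg/mL TGF-beta after compound addition. %Activity was normalised to no-cell wells (complete cell-killing) and DMSO (no toxicity), and curves were fitted and classified.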
Large screens that a line does not name were inactive. Compounds with a hit are over-represented: about 17% of the library has one in this group of screens. Calls follow the shape of the dose curve; as a rule, active = well fitted curve in the direction sought with a large enough effect; inconclusive = small, poorly fitted or top-dose-only effect, or another doubt; inactive = no such curve, though single readings can be large; an effect the other way counts as inactive or inconclusive.

CC[C@H](CO)Oc1cc(NCc2ccc(Cl)c(Cl)c2)c2ncn(C(C)C)c2c1	ATXN2 expr inh inconclusive, TDP1 cell CPT 16µM, TGFb inhibitor inconclusive, TDP1 cell noCPT inconclusive (no result: ATXN viability)
O=C(CCC(=O)N1CCOc2ccccc21)NCCCN1CCOCC1	none
COc1ccc(Oc2ccc(NC(=O)c3ccccc3C)cc2)cc1	TDP1 cell CPT inconclusive, TDP1 cell noCPT 21µM
CC(NC(=O)c1cc(S(=O)(=O)N(C)C)ccc1Cl)C1CC2CCC1C2 (centres undefined)	TDP1 cell CPT 16.4µM, TDP1 cell noCPT 9.2µM
COC(=O)[C@@H]1C[C@@H](NC(=O)c2ccc(C(F)(F)F)cc2)CN1Cc1cccc(O)c1	none (no result: ATXN2 expr inh, TGFb inhibitor, HepG2 tox)
CC(=O)Nc1ccc(-c2ccnc3c2CC(C(=O)NCc2ccco2)O3)cc1 (centres undefined)	ATXN viability inconclusive, TDP1 cell CPT 0.18µM, TDP1 cell noCPT 0.0065µM
Cc1nn(-c2ccc(F)cc2)c(-n2cccc2)c1C(=O)NCCCN1CCN(c2cccc(Cl)c2)CC1	ATXN viability inconclusive, ATXN2 expr inh inconclusive, TGFb inhibitor 11.2µM, HepG2 tox 17.8µM (no result: TDP1 cell CPT, TDP1 cell noCPT)
O=C(NCCc1ccccc1F)N[C@@H](Cc1ccccc1)C(=O)O	none (no result: ATXN2 expr inh)
c1cn(-c2ccc(-c3ccnc4ncnn34)cc2)cn1	none
CCOc1ccc(CNC(=O)c2sc3ncnc(N(C)C4CCCCC4)c3c2C)cc1	ATXN viability inconclusive, ATXN2 expr inh inconclusive, TDP1 cell CPT 16.4µM, TGFb inhibitor inconclusive, TDP1 cell noCPT inconclusive
Cc1cc(C)c(C(=O)COC(=O)c2cc([N+](=O)[O-])ccc2N2CCOCC2)cc1C	TDP1 cell CPT inconclusive, TDP1 cell noCPT 18µM
N=c1n(Cc2ccccc2)c2ccccc2n1Cc1ccccc1	ATXN2 expr inh inconclusive, TDP1 cell CPT 18µM, TGFb inhibitor inconclusive, TDP1 cell noCPT 21µM
COc1cccc(C(=O)Nc2cc(C(=O)NCc3ccc(C)cc3)ccc2N2CCC3(CC2)CC(c2cccc(Br)c2)=NO3)c1	none
CO[C@H]1[C@H](NC(=O)c2ccco2)c2ccccc2C12CCN(Cc1cccn1-c1ccccn1)CC2	none (no result: ATXN2 expr inh, TGFb inhibitor, HepG2 tox)
CC(C)(C)NC(=S)N1CCC(C(=O)c2ccc(F)cc2)CC1	none
CCOc1ccc(N(C(=O)c2cc3ccccc3oc2=O)C2C=CS(=O)(=O)C2)cc1 (centres undefined)	none
CCOc1ccc2[nH]c(=O)c(CN(CCN3CCCC3)C(=S)Nc3ccccc3OCC)cc2c1	ATXN viability inconclusive, TDP1 cell CPT inconclusive, TGFb inhibitor 15.8µM, TDP1 cell noCPT 23.1µM, HepG2 tox 14.1µM
O=[N+]([O-])c1ccc(N2CCN(C(=S)Nc3ccccc3)CC2)cc1	ATXN viability inconclusive, TDP1 cell noCPT inconclusive
O=C(NCc1ccccc1)c1ccc(S(=O)(=O)N2CCCCCC2)cc1	ATXN viability inconclusive, TDP1 cell CPT inconclusive, TDP1 cell noCPT inconclusive (no result: ATXN2 expr inh)
COc1cc(OC)c(NC(=O)C2=C(C)C(=O)OC23CCCCCC3)cc1Cl	TDP1 cell CPT inconclusive, TGFb inhibitor inconclusive, TDP1 cell noCPT inconclusive (no result: ATXN viability, ATXN2 expr inh)
Cc1nn(Cc2ccccc2Cl)c(Cl)c1C(=O)NCCc1ccccc1	TDP1 cell CPT inconclusive, TDP1 cell noCPT inconclusive (no result: ATXN2 expr inh)
Cc1cn([C@H]2C[C@H](O)[C@@H](CCC(=O)NC(c3ccccc3)c3ccccc3)O2)c(=O)[nH]c1=O	none
C=C1N(c2ccccc2)C(=O)OC1(C)C	ATXN viability inconclusive
O=C1CCCCC(=O)[C@H](O)C[C@H](COCc2ccccc2)O1	none (no result: TGFb inhibitor, HepG2 tox)
COc1ccc(C(=O)CCC(=O)N2CCN(c3ccc(C)cc3)C(C)C2)cc1 (centres undefined)	TDP1 cell CPT inconclusive, TDP1 cell noCPT 23µM
COCC1=C(C(=O)OC)C(c2cccs2)n2ncnc2N1 (centres undefined)	none
COc1cc(C2CC(=O)c3c([nH]c(C(=O)OCc4ccc(C)cc4)c3C)C2)cc(OC)c1OC (centres undefined)	TDP1 cell CPT 1.5µM, TGFb inhibitor inconclusive, TDP1 cell noCPT 0.92µM (no result: ATXN viability, ATXN2 expr inh)
CCC(C)OC(=O)C[N+](C)(C)CCOC1CC2CCC1(C)C2(C)C (centres undefined)	TDP1 cell CPT 1.2µM, TDP1 cell noCPT 1.5µM
